Test results from PubChem BioAssay (NCATS).
Values joined by “and” are separate entries in the source; they are usually repeats but may differ in a detail not shown here. Equal entries are not always repeated. Records with an inconclusive call do not appear. Active and inactive are the calls of the source. Unless noted, the call rests on the fitted dose curve; in most records, active means well fitted curve in the direction sought with a large enough effect; inconclusive means small, poorly fitted or top-dose-only effect, or another doubt; inactive means no such curve, though single readings can be large; an effect the other way counts as inactive or inconclusive. *1 amine or outer side, *2 acyl side, *3 side chain or, on linkers, in order; H or OH if unused. Where a SMILES comes first, the peptide text is derived from it. Bridges are numbered along the chain shown (N, C = ends). Roman numbers before positions name the chains, in order. [ ]: non-standard residue; d: D form. ξ: configuration not given here. Actinocin(9to1) = Cc1c2oc3c(C)ccc(C(=O)[*:1])c3nc-2c(C(=O)[*:2])c(N)c1=O; ξNMeV = CNC(C(=O)O)C(C)C; ξV = CC(C)C(N)C(=O)O; Sar = CNCC(=O)O

Columns and labels:
[1] = qHTS Assay for Identification of Small Molecule Antagonists for NFkB Signaling Pathway. (AID 624479; calls by dose curve;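 further: pathway stimulated with TNF alpha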; further: potency means the concentration at half of the fitted maximal effect)
[2] = Cell Proliferation Assay against the HBL1 Cell Line (AID 651646); details: HBL1 DLBCL cells; at 46.1 µM (top of the series) unless noted;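 further: cells exposed to compound for 48 h before reading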
In short: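 CellTiter-Glo luminescence after 48 h compound exposure at 37C gives percent activity, with DMSO as 100% and 9.2 uM bortezomib final as 0%. Cells: 500 log-phase HBL1 per well, RPMI plus 5% FBS.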

[3] = target: Tyrosine-protein kinase Yes (Homo sapiens) (UniProt P07947); experiment: qHTS for small molecule inhibitors of Yes1 kinase: Primary Screen (AID 686947);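 further: plate controls were DMSO with enzyme for no effect and no-enzyme DMSO wells for full effect; nearly all actives have a fitted effect of over 60% in size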
In short: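 ADP-Glo luminescence reports ADP formed by 4 nM Yes1 phosphorylating poly(E4Y) (0.3 mg/mL) with 0.1 mM ATP for 60 min at room temperature, following 20 min compound preincubation; normalised between DMSO wells with and without enzyme.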

[4] = qHTS for small molecule inhibitors of Yes1 kinase: Counter Assay (AID 686950);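 further: no kinase present so only ADP-Glo detection of a fixed ADP amount is tested; luminescence from ADP-Glo reporting ADP in a fixed ATP and ADP mixture; 0% = DMSO wells with ATP plus ADP and -100% = ATP-only wells without ADP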
In short: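 ADP-Glo luminescence read after a 60 min room-temperature incubation of compound with an ATP/ADP mix (0.08 mM/0.02 mM) and no kinase, following a 20 min compound preincubation. Signal scaled between ATP+ADP (max) and 0.1 mM ATP-only (min) wells; Tris pH 7.5, Mg2+, DTT.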

[5] = qHTS assay for small molecule activators of the p53 signaling pathway (AID 651743; active means well fitted activation curve with a large enough effect in the signal ratio, not every such curve was filed as active; the % refers to the signal ratio; further: potency means the concentration at half of the fitted maximal effect; on activation: % of control where 0% means no effect); details: HCT-116 p53RE-bla, beta-lactamase FRET ratio, 16 h; activation: stronger effect = higher value
In short: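 After 16 hours compound treatment at 37 C, HCT-116 cells stably expressing p53RE-driven beta-lactamase were loaded with LiveBLAzer B/G FRET substrate for 2 hours at room temperature. Fluorescence intensity served as the p53 activation read-out.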

[6] = qHTS assay for environmental chemicals that activate the Aryl hydrocarbon Receptor (AhR) signaling pathway (AID 651777); details: 1A2-DRE human hepatoma cells, luciferase, 24 h; stronger effect = higher value; further: % of control where 0% means no effect; nearly all actives have a fitted effect of over 15% in size
In short: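 Human hepatoma 1A2-DRE cells stably carrying a DRE/CYP1A2 promoter–luciferase reporter, 1,200 cells/well, exposed to compound 24 hr at 37 C. Luciferase read by One-Glo luminescence after 30 min at room temperature; increased signal marks AhR activation.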

[7] = target: Peroxisome proliferator-activated receptor alpha (Homo sapiens) (UniProt Q07869); experiment: qHTS assay for small molecule agonists of the peroxisome proliferator-activated receptor alpha (PPARalpha) signaling pathway (AID 651778); details: PathHunter PPARalpha complementation, chemiluminescence, 6 h; max response: stronger effect = higher value; further: % of control where 0% means no effect
In short: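 Chemiluminescence from complemented enzyme reported PPARalpha activation in cells after 6 hr of compound treatment at 37 C. The detection reagent was incubated for 60 min at room temperature, and compounds were scored as agonists.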

[8] = qHTS assay for small molecule agonists of the antioxidant response element (ARE) signaling pathway measured by Nrf2-dependant transcriptional activity - cell viability counter screen (AID 720653; active means well fitted curve in the direction sought with a large enough effect in the repeat runs; an effect the other way counts as inactive or inconclusive; further: on the % scale 0 is the no-effect control and ±100 the full control effect); details: ARE-bla HepG2 viability, CellTiter-Glo ATP luminescence, 16 h; stronger effect = lower value
In short: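 Cytotoxicity counter screen: intracellular ATP quantified by CellTiter-Glo luminescence in the same ARE-bla HepG2 plates, after 16 h compound exposure and a 2 h beta-lactamase substrate step.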

[9] = qHTS assay for small molecule activators of the nuclear factor-kappa B (NF-kB) signaling pathway (AID 651749; active means well fitted activation curve with a large enough effect in the signal ratio; the % refers to the signal ratio; further: % of control where 0% means no effect); details: NF-kB-bla ME-180 cells, beta-lactamase FRET ratio, 16 h; stronger effect = higher value
In short: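 Activation measured after 16 hr compound treatment at 37C, 5% CO2, of 2,000 ME-180 cells/well stably expressing an NF-kB response element–driven beta-lactamase reporter, via FRET-disruption fluorescence.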

[10] = target: Tumor necrosis factor (Homo sapiens) (UniProt P01375); experiment: qHTS assay to identify small molecules that stimulate Tumor Necrosis Factor-alpha (TNF-alpha) secretion (AID 651757; active means well fitted curve in the direction sought with a large enough effect in the signal ratio; the % refers to the signal ratio; further: 0% is about no effect)
In short: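 Human monocytic THP-1 cells are plated, treated with compound and held at 37 C for 17 hrs. Labeled anti-TNF-alpha antibody mixture is then added; after 3 hr at room temperature, TR-FRET signal reports secreted TNF-alpha.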

[11] = qHTS assay to identify small molecules that stimulate interleukin-8 (IL-8) secretion (AID 651758; active means well fitted activation curve with a large enough effect in the signal ratio; the % refers to the signal ratio; further: potency means the concentration at half of the fitted maximal effect; on activation: 0% is about no effect)
In short: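 Secreted IL-8 measured homogeneously by TR-FRET (two labelled anti-IL-8 antibodies, 1-3 h at room temperature) after a 16 h, 37 C compound treatment of THP-1 cells at 2000 cells/well.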

[12] = target: Nuclear receptor ROR-gamma (Homo sapiens) (UniProt P51449); experiment: qHTS assay for small molecule antagonists of the retinoid-related orphan receptor gamma (ROR-gamma) signaling pathway (AID 651802);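 further: CHO cells with doxycycline-induced ROR-gamma expression; on the % scale 0 is the no-effect control and ±100 the full control effect; nearly all actives have a fitted effect of over 60% in size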
In short: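 Steps: cells dispensed; compound or DMSO transferred by pin tool; doxycycline added to induce the ROR response element-driven luciferase; plates held 16hr at 37C; ONE-Glo added and luminescence measured.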

[13] = Cell Proliferation Assay against the TMD8 Cell Line (Caspase readout at 16 hrs) (AID 651712)
In short: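 Caspase-Glo luminescence measured apoptosis after a 16 h, 37 C compound exposure of TMD8 cells (500 cells/well, 5% FBS RPMI). DMSO set 0% and bortezomib at 9.2 uM final set 100% activity.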

[14] = Cell Proliferation Assay against the TMD8 Cell Line (Caspase readout at 8 hrs) (AID 651713);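 further: 0% = DMSO and 100% = 9.2 µM bortezomib caspase signal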
In short: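 Caspase 3/7 activation in ABC DLBCL TMD8 cells is measured by luminescence after an 8 h compound exposure at 37C. Relative light units are scaled between DMSO (0%) and 9.2 uM final bortezomib (100%).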

[15] = qHTS assay for small molecule agonists of the antioxidant response element (ARE) signaling pathway (AID 651741; active means well fitted activation curve with a large enough effect in the signal ratio; the % refers to the signal ratio; further: potency means the concentration at half of the fitted maximal effect; on activation: % of control where 0% means no effect)
In short: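 Beta-lactamase reporter under ARE control in HepG2 cells, 2,000 per well, was induced by 16 h compound treatment at 37 C. Read-out was fluorescence from LiveBLAzer B/G FRET substrate after 2 h at room temperature.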

[16] = qHTS assay for small molecule disruptors of the mitochondrial membrane potential - 1 hr assay (AID 651754; calls by dose curve; further: on the % scale 0 is the no-effect control and ±100 the full control effect; nearly all actives have a fitted effect of over 35% in size)
In short: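 Loss of mitochondrial potential shifts the cationic dye from red mitochondrial aggregates to green cytoplasmic monomers. Cells (HepG2) are treated with compound for 1 hr before a 30 min dye incubation at 37C.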

[17] = qHTS assay for small molecule disruptors of the mitochondrial membrane potential - 5 hr assay (AID 651755; calls by dose curve; further: on the % scale 0 is the no-effect control and ±100 the full control effect; nearly all actives have a fitted effect of over 40% in size)
In short: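 Membrane-potential dye readout: red aggregate (540 ex/590 em) versus green monomer (490 ex/535 em) fluorescence after 30 min dye loading, following 5 hr compound exposure at 37C of overnight-plated HepG2 cells.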

Chain of Tumor necrosis factor (Homo sapiens) (P01375 whole entry, looked up): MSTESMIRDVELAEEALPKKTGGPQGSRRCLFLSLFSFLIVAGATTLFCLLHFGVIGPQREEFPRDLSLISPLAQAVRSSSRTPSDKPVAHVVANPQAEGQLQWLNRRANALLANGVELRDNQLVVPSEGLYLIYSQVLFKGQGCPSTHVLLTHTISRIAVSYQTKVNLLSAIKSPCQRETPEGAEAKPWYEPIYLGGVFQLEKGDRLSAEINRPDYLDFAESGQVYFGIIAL
Chain of Tyrosine-protein kinase Yes (Homo sapiens) (P07947 whole entry, looked up): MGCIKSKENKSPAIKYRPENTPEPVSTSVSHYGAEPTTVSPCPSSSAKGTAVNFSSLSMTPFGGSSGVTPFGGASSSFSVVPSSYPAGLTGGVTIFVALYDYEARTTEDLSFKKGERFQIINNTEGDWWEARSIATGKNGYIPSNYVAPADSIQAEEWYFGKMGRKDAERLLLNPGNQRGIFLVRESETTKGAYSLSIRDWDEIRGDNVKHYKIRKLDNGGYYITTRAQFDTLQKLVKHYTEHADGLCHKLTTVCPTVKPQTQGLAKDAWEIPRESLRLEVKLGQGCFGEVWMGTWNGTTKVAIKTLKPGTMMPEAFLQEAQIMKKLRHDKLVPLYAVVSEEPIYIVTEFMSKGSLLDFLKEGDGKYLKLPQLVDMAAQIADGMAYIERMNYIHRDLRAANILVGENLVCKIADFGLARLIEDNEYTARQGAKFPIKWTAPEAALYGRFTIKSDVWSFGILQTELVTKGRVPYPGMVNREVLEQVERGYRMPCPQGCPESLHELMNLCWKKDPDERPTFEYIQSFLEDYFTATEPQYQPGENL
Chain of Peroxisome proliferator-activated receptor alpha (Homo sapiens) (Q07869 whole entry, looked up): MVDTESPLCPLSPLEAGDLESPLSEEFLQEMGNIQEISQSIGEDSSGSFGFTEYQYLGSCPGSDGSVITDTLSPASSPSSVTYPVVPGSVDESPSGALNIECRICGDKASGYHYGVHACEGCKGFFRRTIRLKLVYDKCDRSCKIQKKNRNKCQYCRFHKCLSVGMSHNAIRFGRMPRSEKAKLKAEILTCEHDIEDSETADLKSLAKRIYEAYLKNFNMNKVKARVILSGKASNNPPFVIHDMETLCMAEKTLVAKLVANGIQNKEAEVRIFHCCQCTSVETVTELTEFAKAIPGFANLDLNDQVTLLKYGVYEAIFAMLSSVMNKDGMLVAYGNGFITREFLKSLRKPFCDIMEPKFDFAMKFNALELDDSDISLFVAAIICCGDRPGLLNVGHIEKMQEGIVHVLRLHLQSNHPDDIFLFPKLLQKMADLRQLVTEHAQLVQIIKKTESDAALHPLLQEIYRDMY
Chain of Nuclear receptor ROR-gamma (Homo sapiens) (P51449 whole entry, looked up): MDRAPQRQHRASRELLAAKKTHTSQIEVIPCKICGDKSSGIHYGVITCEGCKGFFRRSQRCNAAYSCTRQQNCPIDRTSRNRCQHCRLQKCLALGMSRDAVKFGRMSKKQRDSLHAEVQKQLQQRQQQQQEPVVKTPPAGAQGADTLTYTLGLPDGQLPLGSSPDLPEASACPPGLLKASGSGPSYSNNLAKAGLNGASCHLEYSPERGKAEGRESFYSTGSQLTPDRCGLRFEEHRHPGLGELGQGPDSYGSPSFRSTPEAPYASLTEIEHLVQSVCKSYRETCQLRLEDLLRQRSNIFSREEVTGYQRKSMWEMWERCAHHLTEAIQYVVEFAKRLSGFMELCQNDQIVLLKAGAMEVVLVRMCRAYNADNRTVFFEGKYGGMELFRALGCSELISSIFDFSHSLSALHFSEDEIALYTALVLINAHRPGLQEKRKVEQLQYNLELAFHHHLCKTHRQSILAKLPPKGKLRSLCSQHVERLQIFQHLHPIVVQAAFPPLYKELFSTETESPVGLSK

COC(=O)C1=C(C)NC(C)=C(C(=O)OCCCN2CCC(c3ccccc3)(c3ccccc3)CC2)[C@H]1c1cccc([N+](=O)[O-])c1
1.4%: viability, percent of control [2]
inactive: Potency [3] | outcome [4]
active: Potency [1] 23.7 µM

O=C(O)CN(CCN(CC(=O)O)CC(=O)O)CC(=O)O
inactive: activation [5] -1.95% and 0.161% | activation [6] 2.06% and 1.21% | max response [7] 2.01% and 0.29% | max response [8] 14.1% and -8.31%

O=C(O)CCC(=O)C(=O)O
inactive: activation [5] -2.86% | activation [9] 0.211% | outcome [10] | Potency [11] | activation [6] 0.4% | max response [7] 4.88% | outcome [12] | max response [8] -1.5%

O=C(O)CC/C=C\CC[C@H]1[C@@H](N2CCCCC2)[C@@H](O)C[C@@H]1OCc1ccc(-c2ccccc2)cc1
105%: viability, percent of control [2]
inactive: Potency [1] | Potency [13] | Potency [14] | Potency [3] | outcome [4]

O=S(=O)(O)O
inactive: Potency [15] | outcome [16] | outcome [17] | outcome [10] | Potency [11] | activation [6] -0.349% and 1.61% | max response [7] -1.64% and -3.82% | max response [8] -6.94% and 4.69%

Cc1c2oc3c(C)ccc(C(=O)N[C@@H]4C(=O)NC(C(C)C)C(=O)N5CCC[C@H]5C(=O)N(C)CC(=O)N(C)C(C(C)C)C(=O)O[C@@H]4C)c3nc-2c(C(=O)N[C@@H]2C(=O)NC(C(C)C)C(=O)N3CCC[C@H]3C(=O)N(C)CC(=O)N(C)C(C(C)C)C(=O)O[C@@H]2C)c(N)c1=O (some centres not stated) (I: T[ξV]P[Sar][ξNMeV] / II: T[ξV]P[Sar][ξNMeV]; ester I:1-I:C, II:1-II:C; linker I:N-II:N via Actinocin(9to1))
inactive: Potency [3] | outcome [4]
21.5%: viability, percent of control [2]
active: Potency [1] 0.0119 µM

CC(C)(C)NC(=O)[C@@H]1C[C@@H]2CCCC[C@@H]2CN1C[C@@H](O)[C@H](Cc1ccccc1)NC(=O)[C@H](CC(N)=O)NC(=O)c1ccc2ccccc2n1
inactive: outcome [16] | outcome [17] | outcome [10] | activation [6] 0.529% | max response [7] -0.457% | max response [8] -9.17%

CC(O)CO (configuration not stated)
inactive: Potency [15] | activation [5] 0.0778% and -3.92% | activation [9] 3.41% and -1.36% | outcome [16] | outcome [17] | outcome [10] | Potency [11] | activation [6] -1.84% and -0.0903% | max response [7] 4.63% and -8.84% | outcome [12] | max response [8] -5.98% and -4.66%

CCCCCCCCCCCCCCCCCCOP(=O)([O-])OC1CC[N+](C)(C)CC1
93.3% [at 29.8 µM]: viability, percent of control [2]
inactive: Potency [1] | Potency [13] | Potency [14] | Potency [3] | outcome [4]

O=CCCCC=O
active: Potency [5] 35.5 µM
inactive: activation [9] 3.18% | outcome [16] | outcome [17] | outcome [10] | max response [7] -1.75% | max response [8] -17.7%

CC1(C)C(C=C(Cl)Cl)C1C(=O)OCc1cccc(Oc2ccccc2)c1 (configuration not stated)
inactive: activation [5] -1.26% [middle of 4 runs] | activation [6] -0.92% and -0.145% and 0.247% | max response [7] -0.904% [middle of 4 runs] | max response [8] -3.1% [middle of 4 runs]

CNC1CCN(C(Cc2cccc(-c3ccncc3)c2)C(=O)c2sc3c(F)ccc(F)c3c2Cl)CC1 (configuration not stated)
inactive: Potency [1] | Potency [3] | outcome [4]
0.927%: viability, percent of control [2]

CC(C)=O
inactive: Potency [15] | activation [5] -0.255% | activation [9] 2.82% | outcome [16] | outcome [17] | outcome [10] | activation [6] -1.82% | max response [7] -7.67% | outcome [12] | max response [8] -3.47%

CCOC(C)=O
inactive: activation [5] -1.83% | activation [9] -0.483% | outcome [16] | outcome [17] | outcome [10] | max response [7] 6.06% | outcome [12] | max response [8] 1.62%

CC[C@@H](C(=O)O)C1CC[C@H](C)C([C@@H](C)[C@H](O)[C@H](C)C(=O)[C@H](CC)C2O[C@]3(C=C[C@@H](O)[C@]4(CC[C@@](C)(C5CC[C@](O)(CC)[C@H](C)O5)O4)O3)[C@H](C)C[C@@H]2C)O1 (some centres not stated)
11.4%: viability, percent of control [2]
inactive: Potency [3] | outcome [4]

CC1=C(/C=C/C(C)=C/C=C/C(C)=C/CO)C(C)(C)CCC1
inactive: activation [5] -4.27% and -5.83% | activation [9] -0.416% and -2.98% | outcome [16] | outcome [10] | activation [6] 1.25% and 1.27% | max response [7] -3.78% and -1.63% | max response [8] -15.5% and 5.78%
active: Potency [15] 68.6 µM and 42.2 µM | Potency [11] 37.6 µM
